An excerpt weighted towards active compounds, which were near 4.1% of everything screened.
tim23-1 inh = growth inhibitors of tim23-1 mutant yeast, primary screen, luminescence, uHTS; S. cerevisiae tim23-1 growth, BacTiter-Glo luminescence, 24 h; inhibition, % at 20 µM; 330,000 tested, 1.3% active; AID 463212, 2010;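 active means growth inhibition of the mutant yeast at or above 50%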;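 further: temperature-sensitive mutant grown at 25 °C; plate controls were DMSO-treated mutant yeast for no effect and medium wells lacking yeast for full effect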
NALP1 inh = NALP1 inflammasome inhibitors in reconstituted yeast, colorimetric, S. cerevisiae, triplicate retest | 280,000 tested, 0.61% active | S. cerevisiae NALP1/ASC/caspase-1 growth, X-gal OD620, 72 h | inhibition, % at 10 µM | AID 2071, 2009; in the data active means inhibition mostly above about 24%, no sharp cut-off; inactive means mostly below about 32%
NALP3 yeast inh = NALP3 inflammasome inhibitors in reconstituted yeast, primary screen, luminescence, uHTS. inhibition, % at 10 µM. 330,000 tested, 0.39% active. AID 2825, 2010. Yeast reconstituted NLRP3/ASC/caspase-1, beta-gal luminescence, 24 h;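 active means inhibition of 50% or more; inactive means inhibition below 50%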;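 further: plate controls were induced DMSO wells for no effect and uninduced yeast grown without galactose for full effect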
TIM10 inh = growth inhibitors of isogenic TIM10 control yeast, primary screen, counter-screen for tim10-1 yeast inhibitor project, luminescence, uHTS; S. cerevisiae TIM10 strain growth, BacTiter-Glo luminescence, 24 h; inhibition, % at 10 µM; 330,000 tested, 1.4% active; AID 463195, 2010;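 active means inhibition of 40% or more at the single tested concentration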;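 further: wild-type TIM10 isogenic control strain grown at permissive 25 °C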
tim10-1 inh = growth inhibitors of tim10-1 mutant yeast, primary screen, luminescence, uHTS | S. cerevisiae tim10-1 ts strain growth, BacTiter-Glo, 24 h | inhibition, % at 20 µM | AID 463190, 2010 | 330,000 tested, 2.2% active;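 active means inhibition of at least 40%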;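 further: mutant grown at 25 °C; 0% = DMSO wells with yeast and 100% = wells holding no yeast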
tim23-1 conf = tim23-1 mutant yeast growth inhibitors, confirmation, luminescence, single concentration; shares compounds with tim23-1 inh; inhibition, % at 20 µM; AID 463218, 2010; S. cerevisiae tim23-1 growth, BacTiter-Glo luminescence, 24 h; 4,400 tested, 83% active;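 active means inhibition above about 39% in either of two replicate wells at 20 µM, limit read from the data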;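 further: temperature-sensitive tim23-1 mutant grown at 25 °C; 0% = DMSO wells with yeast and 100% = medium wells without yeast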
The depositor's hits bear a star; . = no result shown.

SMILES | tim23-1 inh | NALP1 inh | NALP3 yeast inh | TIM10 inh | tim10-1 inh | tim23-1 conf
CCN(CC)Cc1ccccc1Sc1ccccc1 | . | 30 | . | . | . | .
N#C/C(=C/c1cn(CC(=O)O)c2ccccc12)C(=O)NCc1ccccc1 | 9 | -7 | 1 | -5 | 8 | .
COCCn1c(C)cc(C(=O)COC(=O)c2ccc([N+](=O)[O-])o2)c1C | 52* | 14 | 13 | 20 | 23 | 59*
COc1ccc(/C=N/NC(=O)c2nc(-c3ccccc3)cc(-c3ccccc3)n2)cc1 | 5 | 6 | 26 | 12 | 27 | .
CC(C)CCN1C(=O)c2cccc3c(N)ccc(c23)C1=O | 65* | . | 10 | 14 | 39 | 47*
S=C(NCc1ccccn1)Nc1ccc(Cl)c(Cl)c1 | 56* | 23 | 35 | 27 | 33 | 46*
CC(=O)Nc1ccc(S(=O)(=O)NCCC(=O)Nc2ccc(C)c(F)c2)cc1 | 1 | 13 | -5 | 10 | -10 | .
COc1ccc(NC(=O)/C=C/c2cccc(Br)c2)cn1 | 87* | 18 | 21 | 13 | -56 | 24
Cc1ccc([C@H]2C(C(=O)O)=CC[C@@H](c3cccs3)N2S(=O)(=O)c2ccc(C)cc2)cc1 | 12 | . | 2 | 12 | 9 | .
C=CCNC(=O)c1n[nH]c2c1CC(C(C)(C)CC)CC2 (stereo unspecified) | 53* | . | 12 | 21 | 36 | 56*
O=[N+]([O-])c1ccc(N/N=C/c2cccc(O)c2)cc1 | 83* | 9 | 16 | 6 | 39 | 40*
CCc1ccc(NC(=O)/C(C#N)=C/c2ccncc2)cc1 | 74* | -8 | 0 | 22 | 37 | 66*
O=C(NCc1ccc2c(c1)OCO2)c1ccc(Br)cc1 | 37 | 0 | 25 | -71 | -21 | .
CCOc1ccccc1C(=O)N/N=C/c1coc2ccc(C)cc2c1=O | 64* | -8 | 7 | 18 | 28 | 66*
O=S(=O)(c1ccccc1)N1CCN(Cc2cccc(Br)c2)CC1 | 13 | . | 17 | -11 | 22 | .
COc1cc(/C=C(\C#N)C(=O)N2CCc3ccccc32)ccc1O | 55* | . | -21 | 13 | 30 | 60*
S=C1NCCOCCOCCOCCOCCNC(=S)NCCOCCOCCOCCOCCN1 | -1 | 22 | 2 | -4 | 9 | .
CCCCN(Cc1ccccc1)S(=O)(=O)c1cc(Br)cc2c1N(C(C)=O)C(C)C2 (stereo unspecified) | 56* | 27 | 22 | 33 | 23 | 53*
NC(=O)c1cc(S(=O)(=O)NCc2cccs2)cs1 | -8 | 14 | 6 | -3 | -9 | .
O=C(c1ccc(Br)o1)N1CCN(c2ccccn2)CC1 | 9 | -2 | 16 | 5 | 11 | .
COc1ccc(C(CNC(=O)CCC(=O)c2ccc(C)s2)N2CCOCC2)cc1 (stereo unspecified) | 13 | . | 0 | 5 | 11 | .
CC1(C)c2[nH]c3ccccc3c2C[C@@H]2C(=O)N(Cc3ccco3)C(=O)N21 | 27 | . | 15 | 29 | 31 | .
Cc1cc(C(=O)NNC(=O)c2ccc(C)s2)c(C)o1 | -13 | . | 17 | -6 | -18 | .
CCOC(=O)C1CCCN(S(=O)(=O)c2cccc3cccnc23)C1 (stereo unspecified) | 12 | 16 | 0 | -1 | 6 | .
O=C(O)Cn1c(O)c(C2=c3ccccc3=NC2=O)sc1=O | 6 | -11 | 10 | -12 | 12 | .
SMILES | tim23-1 inh | NALP1 inh | NALP3 yeast inh | TIM10 inh | tim10-1 inh | tim23-1 conf
COc1cccc(-c2ccc3ncnc(NCc4cccs4)c3c2)c1 | 52* | . | 3 | 29 | 29 | 43*
Cc1ccc(Sc2ccc(CO)cc2[N+](=O)[O-])cc1 | 53* | 2 | 20 | 30 | 32 | 52*
COC(=O)Cn1cnc2c(nnn2-c2cccc(OC)c2)c1=O | 0 | 2 | 10 | 8 | 25 | .
CC1CCCCN1C(=O)COC(=O)C1CCN(S(=O)(=O)c2ccc3c(c2)OCCO3)CC1 (stereo unspecified) | -6 | . | 16 | 5 | 2 | .
Cc1ccc(Oc2cc(C)nc(-c3ccccc3O)n2)cc1 | 0 | 20 | 20 | 10 | 11 | .
O=C1OCCC1Sc1nc2ccccc2c(=O)n1Cc1ccc(F)cc1 (stereo unspecified) | 50* | 2 | 7 | 26 | 33 | 23
O=C(Nc1ccc(NC(=O)c2ccncc2)cc1)c1ccncc1 | 9 | 20 | 4 | 7 | 6 | .
COCCNC(=O)CN1C(=O)NC2(CCCc3cc(OC)ccc32)C1=O (stereo unspecified) | 2 | -12 | 7 | 11 | 2 | .
COc1ccc(NC(=S)NCCSc2ccc(Cl)cc2)c(OC)c1 | 50* | 18 | 11 | 32 | 34 | 42*
COc1ccc(-n2cc([N+](=O)[O-])c(=O)c3ccc(Cl)cc32)cc1 | -3 | . | 9 | 30 | -3 | .
Oc1ccc(N=C/C=C/c2ccc(Br)cc2)cc1-c1nc2ccccc2s1 | 64* | 20 | 25 | 30 | 23 | 44*
Cc1nc(Nc2ccc(O)cc2)c2c3c(sc2n1)CCCC3 | 52* | -8 | 14 | 22 | 17 | 45*
Oc1cccc(/C=N/Nc2cccc3cccnc23)c1 | 53* | 4 | 31 | 15 | 10 | 63*
FC(F)(F)c1cc(Nc2ccccc2)nc(-c2ccccn2)n1 | 51* | 26 | 37 | 35 | 22 | 34
CCOc1ccc(/C=N/NC(=S)NC2CC3C=CC2C3)cc1 (stereo unspecified) | 8 | 8 | 0 | 20 | 14 | .
FC(F)(F)c1cc(CCN2CCNC[C@@H]2CC2CCCCC2)cc(C(F)(F)F)c1 | 65* | . | 32 | 11 | -10 | 48*
O=C(OCc1nnc(-c2ccccc2)o1)c1cccc(-n2cnnn2)c1 | 15 | . | 25 | -1 | 2 | .
OCC[C@@H]1C[C@H](O)[C@@H](O)[C@]2(CCCc3ccccc3O2)O1 | 14 | 8 | 16 | 11 | 4 | .
CCn1c(O)c(C=NC2CCCC(C)C2C)sc1=S (stereo unspecified) | 51* | 21 | 27 | 23 | 35 | 53*
COc1ccc2c(c1)-c1c(ssc1=S)C(C)(C)N2 | 53* | 17 | 30 | 31 | 32 | 47*
CCOc1ccc(C(C)=O)cc1COC(=O)CNC(=O)C12CC3CC(CC(C3)C1)C2 | 50* | . | 23 | 22 | 26 | 35
O=[N+]([O-])c1ccc(CNc2ccc(F)cc2)s1 | 51* | 13 | 11 | 36 | 33 | 46*
O=C(CCCN1C(=O)/C(=C/c2ccccc2Cl)SC1=S)N1CCCC1 | 51* | -2 | 22 | 30 | 32 | 56*

Compound activity (PubChem BioAssay)
